# How the values were obtained:
# Test in all cases: DAPPL (digital affinity profiling via proximity ligation, sequencing); 10 mM Tris-HCl pH 7.5, 50 mM NaCl, 1 mM DTT, 4% glycerol, room temperature, 30 min; GST-TFs on glutathione beads, 16-mer random dsDNA library, 0.1% formaldehyde crosslink after washing; high values mean tight binding
# FLI1 = target: T1, FLI1 (Homo sapiens, UniProt Q01543 1-452); conditions: protein: recombinant; tags: N-terminal GST; dsDNA, one strand shown
# T1 sequence: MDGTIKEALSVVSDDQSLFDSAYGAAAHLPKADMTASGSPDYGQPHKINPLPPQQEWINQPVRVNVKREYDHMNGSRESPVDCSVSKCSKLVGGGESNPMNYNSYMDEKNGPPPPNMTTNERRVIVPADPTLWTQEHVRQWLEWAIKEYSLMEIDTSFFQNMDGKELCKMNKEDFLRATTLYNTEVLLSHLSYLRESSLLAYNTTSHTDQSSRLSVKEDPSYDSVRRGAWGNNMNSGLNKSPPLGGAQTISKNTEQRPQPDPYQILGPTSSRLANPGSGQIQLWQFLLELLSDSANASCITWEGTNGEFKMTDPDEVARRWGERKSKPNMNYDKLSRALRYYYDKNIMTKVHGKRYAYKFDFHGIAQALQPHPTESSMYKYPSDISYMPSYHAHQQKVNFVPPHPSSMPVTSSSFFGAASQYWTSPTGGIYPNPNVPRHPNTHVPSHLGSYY
# In short: (§1)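 Yeast served to express human transcription factors as GST fusions, which were then captured on glutathione beads and labelled with DNA barcodes. Pooled with a tag-only sample, they were incubated with 200 nmole of a 16-mer random double-stranded DNA library for 30 min at room temperature in Tris/NaCl/DTT/glycerol buffer, washed, crosslinked with 0.1% formaldehyde, ligated by proximity, amplified by PCR and sequenced. Dividing each hexamer's read frequency for a factor by its frequency for the tag-only sample gives the binding signal.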
# ELK1 = target: T2, ELK1 (Homo sapiens, UniProt P19419 1-428); conditions: protein: recombinant; tags: N-terminal GST; dsDNA, one strand shown
# T2 sequence: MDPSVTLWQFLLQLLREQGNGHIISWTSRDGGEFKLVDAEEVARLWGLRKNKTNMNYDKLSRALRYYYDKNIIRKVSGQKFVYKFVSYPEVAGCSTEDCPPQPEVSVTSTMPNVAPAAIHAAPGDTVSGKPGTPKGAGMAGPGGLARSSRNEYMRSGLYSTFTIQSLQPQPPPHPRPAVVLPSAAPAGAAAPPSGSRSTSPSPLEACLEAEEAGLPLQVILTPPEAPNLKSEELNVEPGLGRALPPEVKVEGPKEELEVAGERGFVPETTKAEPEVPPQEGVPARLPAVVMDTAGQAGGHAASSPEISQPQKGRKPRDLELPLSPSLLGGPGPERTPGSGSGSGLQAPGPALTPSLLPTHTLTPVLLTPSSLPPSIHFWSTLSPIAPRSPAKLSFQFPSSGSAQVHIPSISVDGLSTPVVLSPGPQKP
# In short: as §1
# GABPA = target: T3, GABPA (Homo sapiens, UniProt Q06546 1-454); conditions: protein: recombinant; tags: N-terminal GST; dsDNA, one strand shown
# T3 sequence: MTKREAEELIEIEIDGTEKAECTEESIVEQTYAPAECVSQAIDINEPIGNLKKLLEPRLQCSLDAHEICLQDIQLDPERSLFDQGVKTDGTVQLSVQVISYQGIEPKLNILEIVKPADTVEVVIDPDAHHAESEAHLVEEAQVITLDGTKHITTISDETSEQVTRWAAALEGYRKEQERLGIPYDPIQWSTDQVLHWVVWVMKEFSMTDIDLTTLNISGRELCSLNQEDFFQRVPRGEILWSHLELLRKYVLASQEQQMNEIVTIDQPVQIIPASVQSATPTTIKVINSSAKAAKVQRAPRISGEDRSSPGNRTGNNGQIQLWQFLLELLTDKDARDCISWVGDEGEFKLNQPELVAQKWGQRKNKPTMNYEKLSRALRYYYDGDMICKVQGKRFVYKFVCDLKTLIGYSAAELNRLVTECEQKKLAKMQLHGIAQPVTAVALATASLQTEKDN
# In short: as §1
# ERG = target: T4, ERG (Homo sapiens, UniProt P11308 1-479); conditions: protein: recombinant; tags: N-terminal GST; dsDNA, one strand shown
# T4 sequence: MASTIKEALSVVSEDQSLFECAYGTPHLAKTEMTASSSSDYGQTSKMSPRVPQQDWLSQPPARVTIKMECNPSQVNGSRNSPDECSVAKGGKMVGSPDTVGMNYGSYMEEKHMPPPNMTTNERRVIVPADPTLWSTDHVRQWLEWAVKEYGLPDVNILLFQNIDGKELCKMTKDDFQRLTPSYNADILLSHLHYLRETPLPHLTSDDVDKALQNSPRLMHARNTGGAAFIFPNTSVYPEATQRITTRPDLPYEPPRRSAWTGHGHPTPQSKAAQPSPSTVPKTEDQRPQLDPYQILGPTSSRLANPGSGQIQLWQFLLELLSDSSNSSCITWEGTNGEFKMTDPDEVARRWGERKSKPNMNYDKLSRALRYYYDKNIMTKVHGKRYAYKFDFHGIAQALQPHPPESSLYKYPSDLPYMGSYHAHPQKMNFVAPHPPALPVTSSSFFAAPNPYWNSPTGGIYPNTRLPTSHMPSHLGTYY
# In short: as §1
# ELF1 = ELF1 (Homo sapiens, UniProt P32519 1-619); conditions: protein: recombinant; tags: N-terminal GST; dsDNA, one strand shown
# Chain of ELF1 (P32519 whole entry): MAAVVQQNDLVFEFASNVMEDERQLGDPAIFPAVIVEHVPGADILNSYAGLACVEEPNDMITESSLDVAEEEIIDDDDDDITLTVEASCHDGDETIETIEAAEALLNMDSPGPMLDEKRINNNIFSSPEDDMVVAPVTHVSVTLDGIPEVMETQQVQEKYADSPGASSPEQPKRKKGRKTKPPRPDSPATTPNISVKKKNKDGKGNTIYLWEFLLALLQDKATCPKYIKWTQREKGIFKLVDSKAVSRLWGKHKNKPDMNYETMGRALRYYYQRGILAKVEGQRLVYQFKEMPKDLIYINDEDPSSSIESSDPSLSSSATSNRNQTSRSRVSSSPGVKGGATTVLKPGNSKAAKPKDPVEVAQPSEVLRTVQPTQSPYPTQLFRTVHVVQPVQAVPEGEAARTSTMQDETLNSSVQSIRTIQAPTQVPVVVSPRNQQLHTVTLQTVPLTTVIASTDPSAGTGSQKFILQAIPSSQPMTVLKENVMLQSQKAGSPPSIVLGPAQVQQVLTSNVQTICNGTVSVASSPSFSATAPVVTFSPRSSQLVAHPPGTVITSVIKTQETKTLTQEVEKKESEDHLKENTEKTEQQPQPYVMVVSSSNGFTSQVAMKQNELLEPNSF
# In short: as §1
# EHF = target: T5, EHF (Homo sapiens, UniProt Q9NZC4 1-300); conditions: protein: recombinant; tags: N-terminal GST; dsDNA, one strand shown
# T5 sequence: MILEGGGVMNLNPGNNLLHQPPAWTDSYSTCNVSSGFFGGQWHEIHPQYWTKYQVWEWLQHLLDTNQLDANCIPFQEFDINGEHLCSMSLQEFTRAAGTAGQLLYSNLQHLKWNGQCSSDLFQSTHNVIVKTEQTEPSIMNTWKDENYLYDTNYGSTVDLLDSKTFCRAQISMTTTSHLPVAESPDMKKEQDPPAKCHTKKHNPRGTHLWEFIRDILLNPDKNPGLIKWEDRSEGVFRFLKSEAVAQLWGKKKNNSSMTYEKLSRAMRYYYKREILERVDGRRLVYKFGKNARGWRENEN
# In short: as §1
# SPI1 = SPI1 (Homo sapiens, UniProt P17947 1-270); conditions: protein: recombinant; tags: N-terminal GST; dsDNA, one strand shown
# In short: as §1
# SPIB = SPIB (Homo sapiens, UniProt Q01892 1-262); conditions: protein: recombinant; tags: N-terminal GST; dsDNA, one strand shown
# Chain of SPIB (Q01892 whole entry): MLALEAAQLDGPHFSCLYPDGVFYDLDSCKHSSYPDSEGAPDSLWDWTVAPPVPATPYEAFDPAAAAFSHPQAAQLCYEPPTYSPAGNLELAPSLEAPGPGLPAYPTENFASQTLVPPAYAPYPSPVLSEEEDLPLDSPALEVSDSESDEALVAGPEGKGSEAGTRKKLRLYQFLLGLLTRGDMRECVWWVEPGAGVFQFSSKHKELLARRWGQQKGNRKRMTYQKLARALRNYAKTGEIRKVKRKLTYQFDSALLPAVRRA
# In short: as §1
# ELK3 = target: T6, ELK3 (Homo sapiens, UniProt P41970 1-407); conditions: protein: recombinant; tags: N-terminal GST; dsDNA, one strand shown
# T6 sequence: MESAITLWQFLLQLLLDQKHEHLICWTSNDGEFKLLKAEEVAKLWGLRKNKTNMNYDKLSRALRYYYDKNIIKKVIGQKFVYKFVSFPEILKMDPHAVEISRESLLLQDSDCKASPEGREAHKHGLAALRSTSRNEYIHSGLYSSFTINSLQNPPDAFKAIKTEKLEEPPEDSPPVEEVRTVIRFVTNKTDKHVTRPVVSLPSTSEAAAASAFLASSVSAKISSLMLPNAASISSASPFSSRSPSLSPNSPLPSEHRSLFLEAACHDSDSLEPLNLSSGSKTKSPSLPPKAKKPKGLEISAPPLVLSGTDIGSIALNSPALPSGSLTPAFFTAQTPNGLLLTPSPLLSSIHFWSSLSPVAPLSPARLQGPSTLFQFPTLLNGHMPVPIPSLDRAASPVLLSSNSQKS
# In short: as §1
# FEV = target: T7, FEV (Homo sapiens, UniProt Q99581 1-238); conditions: protein: recombinant; tags: N-terminal GST; dsDNA, one strand shown
# T7 sequence: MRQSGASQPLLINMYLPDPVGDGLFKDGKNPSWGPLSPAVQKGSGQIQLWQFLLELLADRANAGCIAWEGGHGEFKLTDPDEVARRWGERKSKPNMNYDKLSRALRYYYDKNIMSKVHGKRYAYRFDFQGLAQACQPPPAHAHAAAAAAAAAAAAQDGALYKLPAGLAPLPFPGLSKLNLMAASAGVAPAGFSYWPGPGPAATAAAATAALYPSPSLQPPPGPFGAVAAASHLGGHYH
# In short: as §1
# ETV5 = ETV5 (Homo sapiens, UniProt P41161 1-510); conditions: protein: recombinant; tags: N-terminal GST; dsDNA, one strand shown
# Chain of ETV5 (P41161 whole entry): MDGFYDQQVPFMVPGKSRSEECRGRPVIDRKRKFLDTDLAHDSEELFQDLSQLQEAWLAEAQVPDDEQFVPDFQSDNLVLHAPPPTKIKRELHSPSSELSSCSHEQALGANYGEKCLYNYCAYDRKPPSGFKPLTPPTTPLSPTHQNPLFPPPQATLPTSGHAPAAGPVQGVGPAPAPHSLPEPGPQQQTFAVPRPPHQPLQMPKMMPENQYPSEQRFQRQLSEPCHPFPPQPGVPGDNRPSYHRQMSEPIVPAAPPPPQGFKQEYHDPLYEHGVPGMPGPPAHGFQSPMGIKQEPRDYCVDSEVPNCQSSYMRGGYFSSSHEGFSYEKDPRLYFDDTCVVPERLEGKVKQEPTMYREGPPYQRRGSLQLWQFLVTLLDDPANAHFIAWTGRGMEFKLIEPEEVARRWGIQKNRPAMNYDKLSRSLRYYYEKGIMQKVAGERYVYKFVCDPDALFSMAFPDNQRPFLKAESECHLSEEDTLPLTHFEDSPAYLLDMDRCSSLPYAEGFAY
# In short: as §1
# HSF1 = HSF1 (Homo sapiens, UniProt Q00613 1-529); conditions: protein: recombinant; tags: N-terminal GST; chain copies: 3; dsDNA, one strand shown
# Chain of HSF1 (Q00613 whole entry): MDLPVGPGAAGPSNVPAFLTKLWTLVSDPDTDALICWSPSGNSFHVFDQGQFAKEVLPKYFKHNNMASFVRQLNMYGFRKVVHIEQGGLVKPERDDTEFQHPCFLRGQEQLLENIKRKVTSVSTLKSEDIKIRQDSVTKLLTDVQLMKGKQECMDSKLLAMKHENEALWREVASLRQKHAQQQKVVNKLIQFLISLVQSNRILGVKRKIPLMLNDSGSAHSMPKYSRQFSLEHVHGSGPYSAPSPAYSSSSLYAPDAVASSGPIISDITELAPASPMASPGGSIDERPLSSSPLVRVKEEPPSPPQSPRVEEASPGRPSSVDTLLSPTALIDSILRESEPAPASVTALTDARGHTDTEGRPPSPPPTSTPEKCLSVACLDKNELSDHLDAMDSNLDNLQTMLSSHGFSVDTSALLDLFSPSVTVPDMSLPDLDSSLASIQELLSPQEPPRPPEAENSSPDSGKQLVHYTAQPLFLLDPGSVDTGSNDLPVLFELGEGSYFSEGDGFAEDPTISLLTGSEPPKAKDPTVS
# In short: as §1
# SPIC = target: T8, SPIC (Homo sapiens, UniProt Q8N5J4 1-248); conditions: protein: recombinant; tags: N-terminal GST; dsDNA, one strand shown
# T8 sequence: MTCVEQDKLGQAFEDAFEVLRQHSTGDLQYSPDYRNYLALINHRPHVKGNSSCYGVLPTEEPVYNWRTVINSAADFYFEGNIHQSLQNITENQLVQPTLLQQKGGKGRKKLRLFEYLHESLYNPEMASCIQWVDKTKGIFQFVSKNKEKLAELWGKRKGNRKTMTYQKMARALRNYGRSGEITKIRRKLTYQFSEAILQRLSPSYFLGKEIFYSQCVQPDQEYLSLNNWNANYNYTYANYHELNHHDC
# In short: as §1
# ELF4 = ELF4 (Homo sapiens, UniProt Q99607 1-663); conditions: protein: recombinant; tags: N-terminal GST; dsDNA, one strand shown
# Chain of ELF4 (Q99607 whole entry): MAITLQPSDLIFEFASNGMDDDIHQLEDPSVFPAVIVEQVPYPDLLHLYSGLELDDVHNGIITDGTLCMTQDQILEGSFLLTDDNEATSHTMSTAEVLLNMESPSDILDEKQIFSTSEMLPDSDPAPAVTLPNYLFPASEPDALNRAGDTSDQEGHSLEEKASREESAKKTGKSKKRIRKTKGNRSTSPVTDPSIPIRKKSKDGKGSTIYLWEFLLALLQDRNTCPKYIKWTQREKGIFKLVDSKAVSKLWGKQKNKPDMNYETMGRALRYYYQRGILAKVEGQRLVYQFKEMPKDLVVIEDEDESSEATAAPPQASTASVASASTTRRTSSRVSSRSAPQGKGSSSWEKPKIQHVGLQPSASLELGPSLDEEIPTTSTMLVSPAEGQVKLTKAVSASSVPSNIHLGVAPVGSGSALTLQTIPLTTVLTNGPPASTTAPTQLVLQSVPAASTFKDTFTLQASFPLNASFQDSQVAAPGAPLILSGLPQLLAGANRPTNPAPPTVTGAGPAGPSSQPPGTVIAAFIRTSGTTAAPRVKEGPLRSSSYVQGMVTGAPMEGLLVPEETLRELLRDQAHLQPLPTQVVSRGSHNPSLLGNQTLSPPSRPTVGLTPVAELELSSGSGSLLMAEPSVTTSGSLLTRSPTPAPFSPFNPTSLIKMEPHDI
# In short: as §1
# ELK4 = target: T9, ELK4 (Homo sapiens, UniProt P28324-2 1-405); conditions: protein: recombinant; tags: N-terminal GST; dsDNA, one strand shown
# T9 sequence: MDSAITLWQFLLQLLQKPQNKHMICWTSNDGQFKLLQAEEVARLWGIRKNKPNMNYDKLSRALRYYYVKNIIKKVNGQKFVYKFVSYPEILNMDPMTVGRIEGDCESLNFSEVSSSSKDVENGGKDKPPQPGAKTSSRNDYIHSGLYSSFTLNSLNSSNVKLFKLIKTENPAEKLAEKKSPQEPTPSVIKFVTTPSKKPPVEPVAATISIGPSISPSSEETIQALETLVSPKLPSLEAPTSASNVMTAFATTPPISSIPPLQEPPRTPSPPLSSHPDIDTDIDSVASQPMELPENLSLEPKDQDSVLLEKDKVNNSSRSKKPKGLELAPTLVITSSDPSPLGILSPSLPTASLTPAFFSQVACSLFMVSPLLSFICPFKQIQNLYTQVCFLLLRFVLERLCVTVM
# In short: as §1
# ETV2 = target: T10, ETV2 (Homo sapiens, UniProt O00321 1-342); conditions: protein: recombinant; tags: N-terminal GST; dsDNA, one strand shown
# T10 sequence: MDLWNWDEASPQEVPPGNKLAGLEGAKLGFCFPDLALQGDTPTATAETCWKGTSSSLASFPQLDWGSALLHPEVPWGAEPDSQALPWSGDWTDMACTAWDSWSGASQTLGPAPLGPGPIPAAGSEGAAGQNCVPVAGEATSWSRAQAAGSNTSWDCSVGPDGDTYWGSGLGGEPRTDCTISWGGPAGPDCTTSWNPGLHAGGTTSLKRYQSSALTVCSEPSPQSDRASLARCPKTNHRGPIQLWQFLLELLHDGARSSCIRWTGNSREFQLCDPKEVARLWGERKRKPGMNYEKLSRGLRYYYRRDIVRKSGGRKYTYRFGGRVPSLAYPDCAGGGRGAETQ
# In short: as §1
# ELF3 = target: T11, ELF3 (Homo sapiens, UniProt P78545 1-371); conditions: protein: recombinant; tags: N-terminal GST; dsDNA, one strand shown
# T11 sequence: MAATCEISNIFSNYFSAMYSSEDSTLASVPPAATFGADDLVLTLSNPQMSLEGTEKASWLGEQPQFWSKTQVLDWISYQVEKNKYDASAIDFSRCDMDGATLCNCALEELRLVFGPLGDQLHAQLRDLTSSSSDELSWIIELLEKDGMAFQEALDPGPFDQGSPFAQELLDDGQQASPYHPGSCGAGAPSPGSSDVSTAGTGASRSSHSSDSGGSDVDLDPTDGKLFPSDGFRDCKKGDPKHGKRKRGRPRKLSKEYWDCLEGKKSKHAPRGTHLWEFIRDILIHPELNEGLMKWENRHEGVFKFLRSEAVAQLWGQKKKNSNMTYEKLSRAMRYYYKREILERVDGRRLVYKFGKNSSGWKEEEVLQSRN
# In short: as §1
# CRX = CRX (Homo sapiens, UniProt O43186 1-299); conditions: protein: recombinant; tags: N-terminal GST; dsDNA, one strand shown
# Chain of CRX (O43186 whole entry): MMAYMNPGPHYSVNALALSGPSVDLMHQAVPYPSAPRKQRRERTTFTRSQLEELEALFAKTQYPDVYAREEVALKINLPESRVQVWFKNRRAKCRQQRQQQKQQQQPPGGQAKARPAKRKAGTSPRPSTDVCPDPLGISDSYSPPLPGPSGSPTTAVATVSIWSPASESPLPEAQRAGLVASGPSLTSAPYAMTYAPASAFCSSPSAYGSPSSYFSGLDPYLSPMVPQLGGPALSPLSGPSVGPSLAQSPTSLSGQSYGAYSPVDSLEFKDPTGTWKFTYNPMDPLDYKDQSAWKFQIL
# In short: as §1
# ETV1 = ETV1 (Homo sapiens, UniProt P50549 1-477); conditions: protein: recombinant; tags: N-terminal GST; dsDNA, one strand shown
# Chain of ETV1 (P50549 whole entry): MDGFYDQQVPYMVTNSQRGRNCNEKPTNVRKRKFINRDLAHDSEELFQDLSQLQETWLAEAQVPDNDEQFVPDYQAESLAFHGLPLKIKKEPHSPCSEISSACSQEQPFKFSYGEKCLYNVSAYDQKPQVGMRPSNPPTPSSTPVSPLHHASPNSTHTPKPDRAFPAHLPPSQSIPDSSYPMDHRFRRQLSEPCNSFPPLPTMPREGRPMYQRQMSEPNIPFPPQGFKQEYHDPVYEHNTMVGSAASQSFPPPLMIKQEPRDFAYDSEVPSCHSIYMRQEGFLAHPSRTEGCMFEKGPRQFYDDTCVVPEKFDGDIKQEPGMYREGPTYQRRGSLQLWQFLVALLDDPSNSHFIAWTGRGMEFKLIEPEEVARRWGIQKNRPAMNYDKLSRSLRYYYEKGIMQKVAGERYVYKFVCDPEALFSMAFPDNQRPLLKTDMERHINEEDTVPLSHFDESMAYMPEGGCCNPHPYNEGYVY
# In short: as §1
sequence,measurement,setting,value
TCTAGC,binding signal,FLI1,"1.31 fold enrichment (6-mer frequency, TF over GST control)"
same,binding signal,ELK1,"1.34 fold enrichment (6-mer frequency, TF over GST control)"
same,binding signal,GABPA,"1.24 fold enrichment (6-mer frequency, TF over GST control)"
same,binding signal,ERG,"1.32 fold enrichment (6-mer frequency, TF over GST control)"
same,binding signal,ELF1,"1.35 fold enrichment (6-mer frequency, TF over GST control)"
same,binding signal,EHF,"1.38 fold enrichment (6-mer frequency, TF over GST control)"
same,binding signal,SPI1,"1.21 fold enrichment (6-mer frequency, TF over GST control)"
same,binding signal,SPIB,"1.19 fold enrichment (6-mer frequency, TF over GST control)"
same,binding signal,ELK3,"1.44 fold enrichment (6-mer frequency, TF over GST control)"
same,binding signal,FEV,"1.25 fold enrichment (6-mer frequency, TF over GST control)"
same,binding signal,ETV5,"1.27 fold enrichment (6-mer frequency, TF over GST control)"
same,binding signal,HSF1,"2.63 fold enrichment (6-mer frequency, TF over GST control)"
same,binding signal,SPIC,"1.16 fold enrichment (6-mer frequency, TF over GST control)"
same,binding signal,ELF4,"1.26 fold enrichment (6-mer frequency, TF over GST control)"
same,binding signal,ELK4,"1.39 fold enrichment (6-mer frequency, TF over GST control)"
same,binding signal,ETV2,"1.19 fold enrichment (6-mer frequency, TF over GST control)"
same,binding signal,ELF3,"1.32 fold enrichment (6-mer frequency, TF over GST control)"
same,binding signal,CRX,"1.7 fold enrichment (6-mer frequency, TF over GST control)"
same,binding signal,ETV1,"1.21 fold enrichment (6-mer frequency, TF over GST control)"

# Reference: paper PMC7862700, “An all-to-all approach to the identification of sequence-specific readers for epigenetic DNA modifications on cytosine”
